{"source": "PubChem BioAssay AID588351", "about": "(The Scripps Research Institute Molecular Screening Center, 2011)", "note": "The campaign covered roughly 1,900 compounds. About 1,600 (84%) were called active. The set was probably picked from earlier hits. Only a sample is shown. Values without a mark were called inactive.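 Rule for the calls: active = mean activation above a set limit taken from the primary screen (cut at about 8% in these data); inactive = the rest.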", "data": [{"assay": "FXN GAA850 promoter activators in reporter cells, confirmation, cell-based, luminescence, HEK293 lucGAA850, triplicate (AID 588351);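 note: 0% = DMSO wells and 100% = 10 µM SAHA wells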", "conditions": "HEK293 lucGAA850 FXN promoter luciferase reporter, 24 h; at 6 µM; stronger effect = higher value; 100% = activation by SAHA", "values": [{"smiles": "O=C(N/N=C/C=C/c1ccco1)c1cccs1", "activation": "31.4% (active)"}, {"smiles": "CC(C)(C)N1C(=O)[C@H]2[C@@H](c3ccc(Br)cc3)N3C(=O)N(c4cccc(Cl)c4)C(=O)[C@@]3(C)[C@H]2C1=O", "activation": "6.82%"}, {"smiles": "Cc1cc(C(=O)N/N=C\\C(Br)=C\\c2ccccc2)c(C)o1", "activation": "26.2% (active)"}, {"smiles": "COc1ccccc1N1CCN(C(=O)c2cc(-c3ccc(Br)cc3)on2)CC1", "activation": "2.35%"}, {"smiles": "CCCCn1c(SCC(=O)NCCc2ccc(OC)c(OC)c2)nc2c1c(=O)n(C)c(=O)n2C", "activation": "8.75% (active)"}, {"smiles": "CCCCNC(=O)N(O)C1N(/N=C/c2ccccc2O)C(=S)SC1(C)C", "note": "(centres undefined)", "activation": "14.1% (active)"}, {"smiles": "Cc1noc(C)c1-c1ccc2ncnc(NC(C)c3ccco3)c2c1", "note": "(centres undefined)", "activation": "20.1% (active)"}, {"smiles": "Oc1ccccc1-c1cc(-c2ccc(Cl)cc2)n[nH]1", "activation": "46.8% (active)"}, {"smiles": "CC(Sc1nc2c([nH]c3ccccc32)c(=O)n1C)c1ccccc1", "note": "(centres undefined)", "activation": "16.1% (active)"}, {"smiles": "CN(C)[C@@H]1C(=O)C(C(N)=O)=C(O)[C@@]2(O)C(=O)C3=C(O)c4c(O)ccc(Cl)c4[C@@H](O)[C@H]3C[C@@H]12", "activation": "15.3% (active)"}, {"smiles": "Cc1cc(C)nc(S/C=C/C(=O)c2ccccc2)n1", "activation": "-19%"}, {"smiles": "COc1ccc(-c2csc(Cc3nc(O)cs3)n2)cc1", "activation": "-4.16%"}, {"smiles": "COc1ccc(-c2csc(Nc3ccc(O)cc3)n2)cc1", "activation": "40.1% (active)"}, {"smiles": "Cc1ccc(-c2nc3ccccc3[nH]c2=O)cc1", "activation": "29.2% (active)"}, {"smiles": "Cc1ccc2cc(/C=N/Nc3ccc(C(=O)O)cc3)c(Cl)nc2c1", "activation": "44.5% (active)"}, {"smiles": "CCOc1ccc(N2C(=O)CC(N(CCc3ccc(OC)c(OC)c3)C(=S)Nc3ccccc3)C2=O)cc1", "note": "(centres undefined)", "activation": "9.64% (active)"}, {"smiles": "O=C1[C@H]2[C@@H](c3ccc(Cl)cc3)N3C(=O)N(c4cccc(F)c4)C(=O)[C@@]3(Cc3ccccc3)[C@H]2C(=O)N1C1CCCCC1", "activation": "11.2% (active)"}, {"smiles": "CCOC(=O)c1cc2c(=O)n3ccccc3nc2n(CC(C)C)c1=NC(=O)c1c(-c2c(F)cccc2Cl)noc1C", "activation": "3.22%"}, {"smiles": "O=C(NCCCn1ccnc1)c1cc(-c2ccccc2)on1", "activation": "127% (active)"}, {"smiles": "CN(C(=O)c1cc2c(=O)n3ccccc3nc2s1)C1CCCCC1", "activation": "37.7% (active)"}, {"smiles": "COc1cccc(Nc2nc(N)c([N+](=O)[O-])c(NCc3ccco3)n2)c1", "activation": "22.8% (active)"}, {"smiles": "O=[N+]([O-])c1ccc(C=Nc2ccc(Cl)cc2Cl)s1", "activation": "17.7% (active)"}, {"smiles": "N#Cc1c(N)nc2c3c(sc(=N)c2c1N)NC(=O)CC3c1ccccc1Cl", "note": "(centres undefined)", "activation": "24.2% (active)"}, {"smiles": "CC1(C(=O)N/N=C/c2cc3c(cc2Br)OCO3)CC1(Br)Br", "note": "(centres undefined)", "activation": "15.3% (active)"}, {"smiles": "Cc1ccc(NC(=O)c2sc3nc(N)c(C#N)cc3c2N)cc1", "activation": "27.4% (active)"}, {"smiles": "Fc1ccc2nc(N3CCCCC3)sc2c1", "activation": "27.8% (active)"}, {"smiles": "O=C1[C@H]2[C@@H](c3ccc(F)cc3)N3C(=O)N(c4ccc(C(F)(F)F)cc4)C(=O)[C@@]3(Cc3ccccc3)[C@H]2C(=O)N1C1CCCCC1", "activation": "16.2% (active)"}, {"smiles": "CCOC(=O)c1cc2cc(C)ccc2[nH]1", "activation": "29.5% (active)"}, {"smiles": "O=c1oc2ccccc2cc1-c1csc(Nc2ccc(O)cc2)n1", "activation": "44.3% (active)"}, {"smiles": "CC(C)c1cc(C(=O)N/N=C/C(Br)=C/c2ccccc2)n[nH]1", "activation": "15.8% (active)"}, {"smiles": "CC[C@]1(C(=O)OC)[C@H]2C(=O)N(Cc3ccccc3)C(=O)[C@H]2[C@H]2CN=C(SCc3ccccc3)N21", "activation": "6.5%"}, {"smiles": "COc1ccc(-c2nnc(SCC(=O)c3cccs3)o2)c(OC)c1", "activation": "26.2% (active)"}, {"smiles": "CCCCc1ccc(NC(=S)N2CCCC(CO)C2)cc1", "note": "(centres undefined)", "activation": "33.8% (active)"}, {"smiles": "CCC(=O)NC(=Nc1nc2ccccc2s1)NC(=O)CC", "activation": "38.4% (active)"}, {"smiles": "Cc1nc(-c2ccc(F)cc2)c(CC(=O)Nc2cc(S(=O)(=O)N3CCCCC3)ccc2C)s1", "activation": "6.94%"}, {"smiles": "COc1ccc(/C=C/C(=O)Nc2ccc(C34CC5CC(CC(O)(C5)C3)C4)cc2)cc1OC", "activation": "44.5% (active)"}, {"smiles": "CNc1nc(Nc2ccc(C)c(Cl)c2)nc(N)c1[N+](=O)[O-]", "activation": "71% (active)"}, {"smiles": "CC1(C(=O)NCc2cccc3ccccc23)CCN1Cc1ccc(-c2ccccc2)o1", "note": "(centres undefined)", "activation": "11.9% (active)"}, {"smiles": "CC(C)CCC(C)NC(=O)c1ccc2nccnc2c1", "note": "(centres undefined)", "activation": "25.6% (active)"}, {"smiles": "CN(C)C(=S)N=c1ssc(=S)n1Cc1ccco1", "activation": "32.8% (active)"}, {"smiles": "COC(=O)[C@@]1(C)[C@H]2C(=O)N(Cc3ccccc3)C(=O)[C@H]2[C@H]2CN=C(SCC3CC3)N21", "activation": "12.3% (active)"}, {"smiles": "C[C@@]12C(=O)N(c3cccc(Br)c3)C(=O)N1[C@H](c1ccc(Cl)cc1)[C@@H]1C(=O)N(C3CCCCC3)C(=O)[C@@H]12", "activation": "5.12%"}, {"smiles": "COc1ccc(Cl)cc1NC(=O)CN(C)C(=O)CCCc1c[nH]c2ccccc12", "activation": "9.95% (active)"}, {"smiles": "COc1cc(C#Cc2ccc3cc(CCCO)oc(=O)c3c2)cc(OC)c1", "activation": "44.9% (active)"}, {"smiles": "Cn1c(=O)n(C)c2cc(S(=O)(=O)N3CCCc4ccccc43)ccc21", "activation": "11.8% (active)"}, {"smiles": "COc1ccccc1C1=Nc2cccc3cccc(c23)N1", "activation": "7.84% (active)"}, {"smiles": "CC1CCc2sc3nc(N4CCN(CCO)CC4)n4ncnc4c3c2C1", "note": "(centres undefined)", "activation": "21.9% (active)"}, {"smiles": "COC(=O)c1ccc(CSc2nc3ccccc3c(=O)n2-c2cccc(OC)c2)o1", "activation": "16.6% (active)"}, {"smiles": "COc1ccc(NC(=O)CSc2nc(SC)ns2)c(OC)c1", "activation": "40.6% (active)"}, {"smiles": "N#CC1=C(SCc2ccc(C#N)cc2)N=C(N)C(c2nc(-c3ccccc3)cs2)C12CCCCC2", "note": "(centres undefined)", "activation": "17.6% (active)"}, {"smiles": "O=C(CN(c1cc(C(F)(F)F)ccc1Cl)S(=O)(=O)c1ccccc1)NCc1cccnc1", "activation": "8.52% (active)"}, {"smiles": "COc1ccc(C2Nc3ccccc3C(=O)N2c2ccc(Cl)cc2)cc1Cn1cc([N+](=O)[O-])cn1", "note": "(centres undefined)", "activation": "26.8% (active)"}, {"smiles": "CC[C@@]12C(=O)N(c3ccccc3)C(=O)N1[C@H](c1ccc(Br)cc1)[C@@H]1C(=O)N(C(C)(C)C)C(=O)[C@@H]12", "activation": "11.1% (active)"}, {"smiles": "COCCn1c(=NC(=O)c2ccccc2[N+](=O)[O-])sc2cc(S(C)(=O)=O)ccc21", "activation": "23.4% (active)"}, {"smiles": "CCc1ccc(N(C(=O)c2csnn2)C(C(=O)NC2CCCCC2)c2ccncc2)cc1", "note": "(centres undefined)", "activation": "12.1% (active)"}, {"smiles": "CN(C)CCNC(=O)c1ccc(Cl)c2cc3ccccc3nc12", "activation": "130% (active)"}, {"smiles": "Cc1ccccc1Nc1c([N+](=O)[O-])ccc2nonc12", "activation": "17% (active)"}, {"smiles": "CCOc1ccc(Nc2oc(Cc3ccccc3)nc2C#N)cc1", "activation": "32.1% (active)"}, {"smiles": "O=C(COc1ccc(Cl)cc1Cl)NCCCNC(=O)c1cnccn1", "activation": "7.43%"}]}]}
